The target in assay [1] is Cytochrome P450 3A7 (Homo sapiens) (UniProt P24462). Nature of the assay: Cytochrome P450 family 3 subfamily A member 7 (CYP3A7) small molecule antagonists: luciferase biochemical qHTS assay (AID 1963596). Also: % is scaled to controls: 0 for no effect and ±100 for the full control effect; nearly all actives have a fitted effect of over 40% in size. Summed up:
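Biochemical CYP3A7 activity measured with P450-Glo system: luciferin formed from proluciferin substrate in NADPH-driven reaction (1 h, room temperature) after 10 min compound preincubation. Signal in relative luminescence units.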

Assay [2] is described as follows: Viability qHTS for spleen associated tyrosine kinase inhibitor (SYKi) naive MV4-11 cells (AID 1963823). Also: nearly all actives have a fitted effect of over 40% in size. Also: potency is read from the fitted curve at half-maximal effect. Summed up: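 Seeding of 500 SYKi-naive MV4-11 cells per well onto pre-dispensed compounds preceded a 72 hr incubation at 37 C. Luminescent CellTiter-Glo signal, read after 10 min at room temperature, reflected viable cells.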
A short description of assay [3]: Viability qHTS for spleen associated tyrosine kinase inhibitor (SYKi) drug resistant MV4-11 cells (AID 1963824). Also: nearly all actives have a fitted effect of over 35% in size. Also: potency is read from the fitted curve at half-maximal effect. A digest of the protocol:
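SYK inhibitor-resistant MV4-11 AML cells, 500 per well, added to predispensed compounds and incubated 72 hr at 37 C, 5% CO2. Viability measured by CellTiter-Glo luminescence after 10 min at room temperature.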

Assay [4] can be described thus: Cellular viability qHTS for adrenocortical cancer (ACC) cell line SW-13 (AID 1963989). Also: nearly all actives have a fitted effect of over 65% in size. Also: potency is read from the fitted curve at half-maximal effect.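 As to activity (max response): cells grown in serum-free medium with ITS supplement; % is scaled to controls: 0 for no effect and ±100 for the full control effect.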 The conditions noted are these: SW-13 ACC cells viability, CellTiter-Glo, 48 h; activity (max response): active compounds read low. A digest of the protocol:
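Here, serum-free SW-13 cultures were dosed up to 46 uM. Following 48 h, ATP-dependent luminescence (CellTiter-Glo) reported viable cells, and logistic modeling produced IC50 values.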

Assay [5] can be described thus: Cellular viability qHTS for adrenocortical cancer (ACC) cell line NCI-H295R (AID 1963990).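 Also: 0% = DMSO only wells and -100% = full killing with cytotoxic reference compound; nearly all actives have a fitted effect of over 60% in size.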 Summed up: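 Viability of NCI-H295R after 48 h of treatment (final up to 46 uM) measured through cellular ATP luminescence.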

Molecules are shown by their SMILES. “And” between values parts separate entries of the source, which are not always exact repeats. Equal values may be shown once. Results filed as inconclusive are left out. A number with no mark means an inactive call. The source made the active and inactive calls. Calls follow the shape of the dose curve; as a rule, active = well fitted curve in the direction sought with a large enough effect; inconclusive = small, poorly fitted or top-dose-only effect, or another doubt; inactive = no such curve, though single readings can be large; an effect the other way counts as inactive or inconclusive. Where a SMILES comes first, the peptide text is derived from it. [ ]: non-standard residue; d: D form. pGlu = O=C1CC[C@@H](C(=O)O)N1

Chain of Cytochrome P450 3A7 (Homo sapiens) (P24462 whole entry, looked up): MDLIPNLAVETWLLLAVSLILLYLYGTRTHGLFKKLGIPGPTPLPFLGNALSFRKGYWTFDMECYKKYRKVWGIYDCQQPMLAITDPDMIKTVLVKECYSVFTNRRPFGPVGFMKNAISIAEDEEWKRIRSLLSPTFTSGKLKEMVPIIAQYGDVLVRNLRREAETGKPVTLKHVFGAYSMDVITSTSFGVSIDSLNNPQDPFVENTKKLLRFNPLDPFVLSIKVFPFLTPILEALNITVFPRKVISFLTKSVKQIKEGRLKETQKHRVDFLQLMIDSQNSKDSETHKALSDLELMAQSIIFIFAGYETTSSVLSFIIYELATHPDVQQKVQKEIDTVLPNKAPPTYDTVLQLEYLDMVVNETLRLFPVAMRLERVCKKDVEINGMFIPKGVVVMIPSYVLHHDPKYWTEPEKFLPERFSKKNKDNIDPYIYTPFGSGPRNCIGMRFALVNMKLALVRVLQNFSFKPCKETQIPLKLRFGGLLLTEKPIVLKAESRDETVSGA

Turning to `NCCNCCNCCNCCN`, in assay [1], the activity change, negative = inhibition is 14.5% [at 11.5 µM]. In addition, the viability (% of control) in assay [2] was 121% [at 9.25 µM]. Also, the viability, % of control in assay [3] was 109% [at 9.25 µM]. Further, in assay [4], the activity (max response) was 2.38%.

For `CCN1CCc2nc(N)oc2CC1`, the Potency entry in assay [1], in assay [2] and in assay [3] was “inactive” throughout. For the same compound, the activity (max response) in assay [4] is 7.47%.

Take `OC[C@H]1O[C@@H](O[C@@H]2[C@@H](CO)O[C@](O)(CO)[C@H]2O)[C@H](O)[C@@H](O)[C@H]1O`: the Potency entry in assay [1], in assay [2] and in assay [3] was “inactive” each time. The activity (max response) in assay [4] was 1.01% and 4.87%.

On to `CCN(CC)C(=O)c1cccc(C)c1`, for which the Potency result in assay [1], in assay [2] and in assay [3] was “inactive” throughout. Besides, the activity (max response) in assay [4] is 6.94%.

As to `C/C(=N\O)[C@@H](C)NCC(C)(C)CN[C@H](C)/C(C)=N/O`, the Potency entry in assay [1], in assay [2] and in assay [3] was “inactive” each time. The activity (max response) in assay [4] is 8.19%.

As for `CCCCNc1ncc(-c2ccc(CN3CCOCC3)cn2)c(NC2CCC(O)CC2)n1` (stereo not given), in assay [1], the Potency entry is “inactive”. Also, the Potency in assay [2] is 31.7 nM (active) and 57.4 nM (active); in assay [3], 91 nM (active). Also, the activity (max response) in assay [4] is -11.9%.

`CCNC(=O)[C@@H]1CCCN1C(=O)[C@H](CCCN=C(N)N)NC(=O)[C@H](CC(C)C)NC(=O)CNC(=O)[C@H](Cc1ccc(O)cc1)NC(=O)[C@H](CO)NC(=O)[C@H](Cc1c[nH]c2ccccc12)NC(=O)[C@H](Cc1cnc[nH]1)NC(=O)[C@@H]1CCC(=O)N1` ([pGlu]HWSYGLRP-NHEt): the Potency entry in assay [1] and in assay [3] was “inactive” throughout. Besides, the Potency in assay [2] is 13.3 µM (active). Besides, the activity (max response) in assay [4] is 7.58%.

For the compound `CCCc1ncc(C(=O)O)s1`, the Potency result in assay [1], in assay [2] and in assay [3] was “inactive” throughout. Also, the activity (max response) in assay [4] was 8.93%.

As for `FC1(F)C(F)(F)C(F)(F)C2(F)C(F)(F)C(F)(F)C(F)(F)C(F)(F)C2(F)C1(F)F` (stereo not given), the Potency result in assay [1], in assay [2] and in assay [3] was “inactive” in each case. For the same compound, the activity (max response) in assay [4] was 5.48%.

Take `C[C@H]1COc2c(C3(N)CC3)c(F)cc3c(=O)c(C(=O)O)cn1c23`: the Potency entry in assay [1], in assay [2] and in assay [3] was “inactive” each time. Further, the activity (max response) in assay [4] was -1.24%.

Take `O=C(COCC(=O)N1CCN(C(c2ccccc2)c2ccccc2)CC1)Nc1ccc(Cl)cc1C(=O)O`: the Potency entry in assay [1], in assay [2] and in assay [3] was “inactive” throughout. Also, in assay [4], the activity (max response) was -10.1%.

Regarding `CCC(=O)Nc1cccc(Oc2nc(Nc3ccc(N4CCN(C)CC4)cc3OC)ncc2Cl)c1`, in assay [1], the Potency result was “inactive”. Moreover, the Potency is 1.64 µM (active) and 2.35 µM (active) in assay [2]; 2.91 µM (active) and 2.35 µM (active) in assay [3]. Further, the activity (max response) in assay [4] was -16.6%.

Regarding `Cn1cc(-c2cnn3c(N)c(Br)c([C@@H]4CCCNC4)nc23)cn1`, the Potency result in assay [1] is “inactive”. The Potency in assay [2] is 0.417 µM (active); in assay [3], 731 nM (active) and 468 nM (active); in assay [4], 12.6 µM (active).

As for `CCO[C@H](Cc1ccc(OCCc2ccc(OS(C)(=O)=O)cc2)cc1)C(=O)O`, the Potency result in assay [1], in assay [2] and in assay [3] was “inactive” in each case. In addition, the activity (max response) in assay [4] was 6.74%.

In the case of `O=c1ccc2ccccc2o1`, the Potency entry in assay [1], in assay [2] and in assay [3] was “inactive” throughout. Moreover, the activity (max response) in assay [4] is -0.445%.

For `C=CCc1ccc(O)c(OC)c1`, the Potency entry in assay [1], in assay [2], in assay [3] and in assay [5] was “inactive” throughout. Also, in assay [4], the activity (max response) was 6.59%.

Source of the values: PubChem BioAssay (NCATS).
